TEAD-YAP inh: TEAD-YAP interaction inhibition, primary screen, TEAD-YAP interaction inhibitor project, luminescence, HEK-TIYL cells | inhibition, % at 9.12 µM | AID 1259422, 2018 | TEAD-Gal4/YAP UAS-luciferase luminescence | 640,000 compounds, 1.4% hits; in the data active = inhibition above about 32%
MITF inh: MITF inhibitors, primary screen, biochemical, AlphaScreen, human. AlphaScreen MITF homodimerization, bead proximity signal. AID 1259374, 2018. 650,000 compounds, 0.91% hits. inhibition, % at 2.6 µM. Microphthalmia-associated transcription factor (Homo sapiens), O75030; in the data active = inhibition above about 50%
FBW7 act: FBW7 E3 ligase activators, primary screen, biochemical, AlphaScreen, human | F-box/WD repeat-containing protein 7 (Homo sapiens), Q969H0 | AlphaScreen FBW7–phospho-cyclin E peptide binding, activator screen | normalized activity (activation), % at 26.1 µM | 650,000 compounds, 0.13% hits; in the data active = normalized activity above about 1.9%;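 note: purified mutant Fbw7 with reduced substrate affinity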
Target sequence (Q969H0 whole entry, looked up): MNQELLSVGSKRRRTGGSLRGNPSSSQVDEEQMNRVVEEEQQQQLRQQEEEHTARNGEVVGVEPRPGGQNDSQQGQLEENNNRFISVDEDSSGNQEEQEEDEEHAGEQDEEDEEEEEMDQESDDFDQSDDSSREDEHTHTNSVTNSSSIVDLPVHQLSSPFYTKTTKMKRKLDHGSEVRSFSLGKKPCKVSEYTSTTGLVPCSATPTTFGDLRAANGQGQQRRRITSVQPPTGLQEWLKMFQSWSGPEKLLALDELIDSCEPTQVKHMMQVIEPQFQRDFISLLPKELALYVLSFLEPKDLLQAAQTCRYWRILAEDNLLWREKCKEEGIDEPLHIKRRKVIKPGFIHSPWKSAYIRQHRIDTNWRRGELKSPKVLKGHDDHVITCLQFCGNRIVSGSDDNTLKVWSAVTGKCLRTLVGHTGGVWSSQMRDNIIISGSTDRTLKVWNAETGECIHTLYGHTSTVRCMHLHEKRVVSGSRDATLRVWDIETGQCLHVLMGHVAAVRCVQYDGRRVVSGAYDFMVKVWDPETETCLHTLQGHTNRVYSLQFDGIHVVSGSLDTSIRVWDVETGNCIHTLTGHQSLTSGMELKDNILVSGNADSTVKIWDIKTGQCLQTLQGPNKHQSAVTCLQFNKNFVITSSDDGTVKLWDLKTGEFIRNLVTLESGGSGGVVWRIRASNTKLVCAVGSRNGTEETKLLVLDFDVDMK
GPR151 ag: activators of human GPR151, primary screen, cell-based, PathHunter beta-arrestin, luminescence; G-protein coupled receptor 151 (Homo sapiens), Q8TDV0; PathHunter beta-arrestin GPR151 cells; activation, % at 11.2 µM; 650,000 compounds, 1% hits; AID 1508602, 2020; in the data active = activation above about 4.9%
GPR151 conf act: GPR151 activators, triplicate retest, confirmation, cell-based, PathHunter beta-arrestin, luminescence; shares compounds with GPR151 ag; GPR151 PathHunter beta-arrestin cells, 90 min; % of EA-reagent control over plate median; activation, % at 11.2 µM; 6,700 tested, under 10 active; AID 1508609, 2020;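 active = mean percent activation across replicates above the confirmation screen cutoff of 4.91%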
GPR119 ag: GPR119 activators in beta-arrestin cells, counter-screen for GPR151 activator project, cell-based, PathHunter beta-arrestin, luminescence, triplicate | activation, % at 11.2 µM | shares compounds with GPR151 ag | 90 min; 0 = compound-well median, 100 = enzyme-acceptor control | 6,700 compounds, 0.3% hits;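 active = mean percent activation in the counterscreen above 29.09%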;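 note: counterscreen on off-target GPR119 to flag nonselective hits from the GPR151 activator screen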
Each line names hits and unclear results; the compound was inactive in the other large screens (follow-up assays come after a bar, where shown). The list is not random: actives were taken first. Their share in the collection is about 3.5%.

CC(C(=O)N1c2ccccc2CC1C)N1CCN(c2ccccn2)CC1 (stereo unspecified)	GPR151 ag 5.3 | GPR151 conf act inactive | GPR119 ag inactive
CCn1c(=O)c2sccc2n2c(CCCC(=O)NCCC3=CCCCC3)nnc12	none
COc1cc(NC(=O)CSc2nnnn2C)cc(OC)c1	GPR151 ag 5.1 | GPR151 conf act inactive | GPR119 ag inactive
Cc1ccc(N2CC(C(=O)N3CCCCCC3)CC2=O)cc1 (stereo unspecified)	GPR151 ag 4.9 | GPR151 conf act inactive | GPR119 ag inactive
Oc1ccc(Sc2ccc(O)cc2)cc1	none
CNc1oc(-c2cccs2)nc1S(=O)(=O)c1ccccc1	GPR151 ag 5.1 | GPR151 conf act inactive | GPR119 ag inactive
CCOc1ccc(NC(=O)C2c3cccc[n+]3CC(=O)N2c2ccccc2O)cc1 (stereo unspecified)	GPR151 ag 5.1 | GPR151 conf act inactive | GPR119 ag inactive
CCOc1cc(/C=C2/N=C(c3cccc(C)c3)OC2=O)ccc1OS(C)(=O)=O	GPR151 ag 13 | GPR151 conf act inactive | GPR119 ag inactive
Nc1cccc(-c2cnn3c(NCC4CC4)ccnc23)c1	none
Cn1ccc2cc(-c3cc(NCCCN4CCCC4=O)ncn3)ccc21	GPR151 ag 11.4 | GPR151 conf act inactive | GPR119 ag inactive
O=C1c2ccccc2-c2onc3c(N4CCCCC4)cc(Nc4ccccc4)c1c23	none
CC(CC(=O)Nc1nc2ccc([N+](=O)[O-])cc2s1)c1ccccc1 (stereo unspecified)	GPR151 ag 6.5 | GPR151 conf act inactive | GPR119 ag inactive
OCC1CCN(C2CCCN(Cc3ccc4nsnc4c3)C2)CC1 (stereo unspecified)	none
O=C(Nc1nc2ccccc2s1)c1ccc(N2C(=O)CCC2=O)cc1	none
Cc1ccc(CNC(=O)CCCn2c(=O)c3ccccc3n(CC(N)=O)c2=O)cc1	GPR151 ag 5.2 | GPR151 conf act inactive | GPR119 ag inactive
O=C1c2cc3ccccc3cc2C(=O)N1Cc1ccco1	GPR151 ag 5.8 | GPR151 conf act inactive | GPR119 ag inactive
CC(=O)Nc1ccc(NC(=O)C/C(C)=N/NC(=O)COc2ccccc2C)cc1	none
CCN(CC)C(=O)C1CCCN(c2nc(Nc3ccccc3)nc(N(CC)CC)n2)C1 (stereo unspecified)	GPR151 ag 5.7 | GPR151 conf act inactive | GPR119 ag inactive
CC(CCc1ccccc1)NC(=O)Cn1nc(Cc2ccncc2)c2ccccc2c1=O (stereo unspecified)	GPR151 ag 5.8 | GPR151 conf act inactive | GPR119 ag inactive
Cc1cc(=O)oc2cc(NC(=O)c3ccc(S(=O)(=O)NCc4ccco4)cc3)ccc12	none
Cc1cc(N2C(=O)C3C4CC(c5ccccc5)C(C4)C3C2=O)no1 (stereo unspecified)	GPR151 ag 10.6 | GPR151 conf act inactive | GPR119 ag inactive
Cc1ccc(C)c(OCC(=O)NCCCN(C)C)c1	GPR151 ag 9.1 | GPR151 conf act inactive | GPR119 ag inactive
COc1ccc2c(-c3ccccc3)cc3nnnn3c2c1	GPR151 ag 5.3 | GPR151 conf act inactive | GPR119 ag inactive
CN1CCN(c2ccc(-c3nc4ccc(C(=O)NCc5cccc(C(F)(F)F)c5)cc4s3)cc2)CC1	GPR151 ag 5.8 | GPR151 conf act inactive | GPR119 ag inactive
Cc1nc2sc(C(=O)Nc3cccc(C(F)(F)F)c3)c(C)c2c(=O)[nH]1	GPR151 ag 6.5 | GPR151 conf act inactive | GPR119 ag inactive
CCCNc1nc(Nc2nccc3ccccc23)ncc1C	TEAD-YAP inh 39.2, GPR151 ag 5.1 | GPR151 conf act inactive | GPR119 ag inactive
Nc1nonc1-n1nnc(C(=O)N/N=C/c2cccc([N+](=O)[O-])c2)c1-c1ccccc1	none
O=C(Cn1[nH]c(=O)c2ccccc2c1=O)Nc1cccnc1	GPR151 ag 19 | GPR151 conf act inactive | GPR119 ag inactive
COc1ccc(C(=O)NNC(=O)CSc2ncn[nH]2)cc1	GPR151 ag 11 | GPR151 conf act inactive | GPR119 ag inactive
CC1CCN(C2=NC(=O)/C(=C\c3ccccc3Cl)S2)CC1	none
Cc1ccc(N2CCN(S(=O)(=O)c3cc(C(=O)Nc4cc(Cl)cc(Cl)c4)ccc3F)CC2C)cc1 (stereo unspecified)	GPR151 ag 5.7 | GPR151 conf act inactive | GPR119 ag inactive
Cc1ccsc1CN1CCC2(CC1)CC2C(=O)N(C)Cc1cscn1 (stereo unspecified)	GPR151 ag 5.2 | GPR151 conf act inactive | GPR119 ag inactive
CCOc1ccc(NC(=S)N2CCC(NC(=O)C3CC3)CC2)cc1	none
C=C1CN=C(N(Cc2ccccc2)S(=O)(=O)c2ccccc2)S1	none
Cc1c(C(=O)O)cccc1-c1ccc(/C=C(\C#N)C(=O)NCc2ccco2)o1	none
Cc1ccc(C(=O)Nc2ccc(-c3nc4ccccc4o3)cc2)c(Cl)c1	GPR151 ag 6.5 | GPR151 conf act inactive | GPR119 ag inactive
COc1ccc(-n2nc(C(=O)NCC(=O)NCCCN3CCN(c4cccc(Cl)c4)CC3)c3ccccc3c2=O)cc1OC	GPR151 ag 4.9 | GPR151 conf act inactive | GPR119 ag inactive
Cc1cc(N(C)C)nc(N2CCOCC2)n1	none
COc1ccc(-c2cc(C(=O)N3CCCCC3C)[nH]n2)cc1 (stereo unspecified)	GPR151 ag 5.3 | GPR151 conf act inactive | GPR119 ag inactive
O=C1Nc2cc(C(=O)N3CCN(c4cccc(C(F)(F)F)c4)CC3)ccc2Sc2ccccc21	GPR151 ag 5.1 | GPR151 conf act inactive | GPR119 ag inactive
COc1ccc(CC(=O)NNC(=O)CSc2nc(C)c(C)c(=O)[nH]2)cc1	GPR151 ag 6.3 | GPR151 conf act inactive | GPR119 ag inactive
NS(=O)(=O)c1ccc(Nc2cc(-c3ccco3)cs2)cc1	none
Cc1ccc(C(=O)N2CCN3C(=O)[C@@H]4CSCN4C(=O)[C@H]3C2)cc1F	none
COC(=O)c1ccc(C2CC(=O)N3C(=C2C#N)SCC3(O)c2ccc(OC)cc2)cc1 (stereo unspecified)	none
O=C(O)CC1NC(=O)c2ccc(Br)cc21 (stereo unspecified)	GPR151 ag 18 | GPR151 conf act inactive | GPR119 ag inactive
N#CCSc1nc2cc(C(=O)N3CCN(c4ccccc4)CC3)ccc2c(=O)n1C1CCCCC1	GPR151 ag 11.1 | GPR151 conf act inactive | GPR119 ag inactive
NC(=O)/C(=C\c1ccco1)NC(=O)c1ccccc1Br	GPR151 ag 6.6 | GPR151 conf act inactive | GPR119 ag inactive
Cn1c(=O)oc2cc(S(=O)(=O)N3CCN(C4CCCCC4)CC3)ccc21	none
COc1ccc(/C=C/C(=O)NCC(=O)N2CCC(N(C)C3CCCC3)CC2)cc1OC	none
Cc1cc(NC(=O)c2ccccc2)sc1C	none
O=C(N[C@H]1C[C@H]2C(=O)N[C@@H](CO)C(=O)N2C1)c1cc(Cl)cc(Cl)c1	none
COc1ccccc1C(=O)Nc1ccc(I)cc1Cl	GPR151 ag 7.2 | GPR151 conf act inactive | GPR119 ag inactive
